In PubChem BioAssay (NCI):
About 79,000 compounds went through this panel and 15% of them were active in at least one assay; those are over-represented in the sample as a whole. Calls of active or inactive are those of the source. Cut-off read from the data, not from the text of the source: active = growth inhibition above about 70%; inactive = the rest.

Key:
[1] = NCI Yeast Anticancer Drug Screen. Data for the rad50 strain (AID 155);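 note: 0% = growth of vehicle-only cultures of the same strain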; conditions: S. cerevisiae rad50 strain growth inhibition; at 50.0 µM; active compounds read high
Outline: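 DNA repair mutant yeast, compound exposure, growth read-out; inhibition is taken relative to vehicle.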

[2] = NCI Yeast Anticancer Drug Screen. Data for the mec2-1 strain (AID 157); conditions: S. cerevisiae mec2-1 strain, at 50.0 µM, active compounds read high
Outline: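 Test agents were screened against the mec2-1 yeast strain, with defined DNA repair or cell cycle alteration. Growth was scored as inhibition against vehicle-only controls.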

[3] = NCI Yeast Anticancer Drug Screen. Data for the sgs1 mgt1 strain (AID 161);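 note: 0% = growth of cultures given vehicle only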; conditions: S. cerevisiae sgs1 mgt1 strain, at 50.0 µM, active compounds read high
Outline: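 Inhibition of yeast growth, normalised to vehicle-treated controls, is reported for a strain bearing genetic alterations in DNA damage repair.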

[4] = NCI Yeast Anticancer Drug Screen. Data for the cln2 rad14 strain (AID 165);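 note: 0% = growth equal to vehicle treated cultures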; conditions: S. cerevisiae cln2 rad14 strain, at 50.0 µM, active compounds read high
Outline: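 Growth of compound-exposed yeast (cln2 rad14 genotype) measured and expressed as inhibition relative to vehicle.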

[5] = NCI Yeast Anticancer Drug Screen. Data for the bub3 strain (AID 167); conditions: S. cerevisiae bub3 mutant strain, at 50.0 µM, active compounds read high
Outline: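 In this screen, a yeast mutant lacking normal mitotic checkpoint function is challenged with compound. Relative growth versus vehicle gives the inhibition value.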

[6] = NCI Yeast Anticancer Drug Screen. Data for the mlh1 rad18 strain (AID 175); conditions: S. cerevisiae mlh1 rad18 strain growth inhibition; at 50.0 µM; active compounds read high
Outline: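 In this whole-cell yeast screen, a strain with altered DNA damage repair is challenged with compound, and its growth is measured against matched vehicle-treated controls.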

Measured: growth inhibition

CCCCCCCCCCCCCCCCCCNC(=O)Nc1cc(C(C)C)ccc1C
inactive: [1] -13.3% | [2] -22.1% | [3] -14.8% | [4] -47.1% | [5] -2.7% | [6] -30.6%

COc1ccc(O)c2c(=O)ccccc12
inactive: [1] 8.5% | [2] 7.15% | [3] -3% | [4] -13.8% | [5] 5.4% | [6] 5.55%

CC(=O)C(C(=O)NCc1ccccc1)C(c1ccc2c(c1)OCO2)C(C(C)=O)C(=O)NCc1ccccc1 (stereo unspecified)
inactive: [1] -5.7% | [2] 1.25% | [3] -23.6% | [4] -17.3% | [5] -0.65% | [6] 0.45%

Cc1nc2c(=O)[nH]c(N)nc2[nH]c1=O
inactive: [1] -10% | [2] -4% | [3] -6.15% | [4] -30.4% | [5] -13.8% | [6] 2.3%

CC(C)C1OC2(CCCCC2)OCC1(C)C (stereo unspecified)
inactive: [1] 23.2% | [2] 14.8% | [3] 8.25% | [4] -8.35% | [5] 21.1% | [6] 23.4%

Cc1cc(O)c2c(c1)C[C@@H](O)C1=C2C(=O)c2c(O)ccc(OC3CC(O)C(OC4CC(OC5CCC(OC6CC(O)C(OC7CC(OC8CCC(O)C(C)O8)C(O)C(C)O7)C(C)O6)C(C)O5)C(O)C(C)O4)C(C)O3)c2C1=O (stereo partly specified)
active: [1] 88.5% | [2] 90.6% | [3] 90.1% | [4] 84.8% | [5] 86.6% | [6] 88.5%

COc1ccc(/C=C2/N=C(c3ccccc3)OC2=O)cc1
inactive: [1] -2.75% | [2] -8.35% | [3] -0.3% | [4] -28.9% | [5] -1.75% | [6] -6.8%

C=C(CCC(Cl)C(O)CO)[Si](C)(C)C (stereo unspecified)
inactive: [1] 37.5% | [2] -19.2% | [3] 52% | [4] 45.3% | [5] 49.2% | [6] 48.6%

COc1c(Cl)cc([N+](=O)[O-])cc1C(=O)O
inactive: [1] 6.4% | [2] 25.9% | [3] -3.55% | [4] -15.7% | [5] 15.6% | [6] 16.9%

CCCCCCCCCCCCCCCCCCNc1nc(=O)n(C2CC(O)C(COP(=O)(O)O)O2)cc1F (stereo unspecified)
inactive: [1] 12.9% | [2] 12.6% | [3] 16.8% | [4] 17% | [5] 9.25% | [6] -23%

O=S(=O)(c1ccccc1)c1ccccn1
inactive: [1] -13.1% | [2] -13.2% | [3] -19.9% | [4] 6.2% | [5] 3.7% | [6] -22.1%

CC1=NN(c2nc(N)nc(CSc3cc(Cl)c(C)cc3S(N)(=O)=O)n2)C(C)(C)C1
inactive: [1] -15.5% | [2] -8.7% | [3] 12.2% | [4] -8.35% | [5] -18.1% | [6] -4.95%

COc1cc(/C=C/C=C(C(=O)O)C(=O)O)cc(OC)c1OC
inactive: [1] -5% | [2] -1.2% | [3] -14.7% | [4] -11.4% | [5] -6.2% | [6] -4.45%

Cc1ccc(C(=O)OC2CCCC2)cc1
inactive: [1] 7.85% | [2] -0.7% | [3] 0.85% | [4] -7.7% | [5] -15.7% | [6] 4.1%

O=C(NNc1nc(CCl)cs1)c1ccccc1Cl
inactive: [1] -0.15% | [2] -31.6% | [3] 4.75% | [4] 7.35% | [5] -11.1% | [6] -11.6%

O=C/C=C/C=C/C=C/c1ccccc1
inactive: [1] 32.6% | [2] -6.15% | [3] 14.4% | [4] 13.7% | [5] -5.25% | [6] 27.6%

COC(=O)c1cc(=O)c2ccc(Cl)cc2[nH]1
inactive: [1] -8.05% | [2] 4.05% | [3] -10.9% | [4] -14.6% | [5] -18.3% | [6] -25.3%

O=C(OC(=O)c1cccnc1)c1cccnc1
inactive: [1] -30.2% | [2] -9.5% | [3] -7.75% | [4] 11.5% | [5] -2.85% | [6] 6.65%

Nc1ccccc1C(=O)Nc1ccc(Cl)cc1C(=O)O
inactive: [1] -7% | [2] -3% | [3] -14.2% | [4] -14.8% | [5] 2.65% | [6] -5.1%

C#CCN
inactive: [1] 9.25% | [2] 2% | [3] 2.8% | [4] 3.75% | [5] 8.05% | [6] -12.7%

O=C(Nc1ccc(Cl)cc1)Nc1nnc(-c2cccc(-c3nnc(NC(=O)Nc4ccc(Cl)cc4)o3)c2)o1
inactive: [1] 39.1% | [2] 34.3% | [3] 36.4% | [4] 21.7% | [5] -3.5% | [6] 14%

CNC(=O)n1cnc2ccccc21
inactive: [1] 33.2% | [2] 30.4% | [3] 37% | [4] 13.1% | [5] 60% | [6] 25.3%

CCOC(=O)C1(C)CCC(C(=O)OC)C1=O (stereo unspecified)
inactive: [1] -36.1% | [2] -31.1% | [3] -54.8% | [4] -5.45% | [5] -59.6% | [6] -18.1%

O=C(O)CCc1nc[nH]c1[N+](=O)[O-]
inactive: [1] -33.3% | [2] -10.6% | [3] -7.55% | [4] -44.9% | [5] 11.1% | [6] 8.1%

O=C1NC(c2ccccc2)C1N(Cc1ccccc1)Cc1ccccc1 (stereo unspecified)
inactive: [1] 21.3% | [2] 0.55% | [3] 22.2% | [4] 11.4% | [5] 12.8% | [6] 9.8%

COC(=O)CCC(=O)NC1=C(NCc2ccccc2)C(=O)c2ccccc2C1=O
inactive: [1] 26.8% | [2] 12.8% | [3] 31.1% | [4] 36% | [5] 38.9% | [6] 13.6%

COc1cc(/C=C/C(=O)N[C@@H]2C(=O)N3[C@@H]2SC(C)(C)[C@@H]3C(=O)O)cc(OC)c1OC
inactive: [1] -5.6% | [2] -18.4% | [3] -34.8% | [4] 10.1% | [5] -7% | [6] -43.9%

Cc1ccc(N=Cc2ccc(C(N)=S)cc2)cc1
inactive: [1] 7.05% | [2] 21.3% | [3] 1.45% | [4] -17.4% | [5] 18.8% | [6] 24%

Nc1[nH]c(=S)[nH]c(=S)c1N
inactive: [1] -30.6% | [2] -8.6% | [3] -15.2% | [4] -44.8% | [5] -15.3% | [6] -25.4%

CN(C(=O)C1C2c3ccccc3C(c3ccccc32)C1C(=O)N(C)c1ccccc1)c1ccccc1 (stereo unspecified)
inactive: [1] 29.4% | [2] 1.3% | [3] 22.4% | [4] -39% | [5] 1.1% | [6] 21.9%

C(=C(c1ccccc1)c1ccccc1)=C(c1ccccc1)c1ccccc1
inactive: [1] 30.8% | [2] 12.9% | [3] 24.6% | [4] -15.4% | [5] 4.95% | [6] 32%

O=[N+]([O-])c1ccccc1N/N=C/c1ccccc1
inactive: [1] -10.2% | [2] 7.1% | [3] 2.6% | [4] -65.9% | [5] 8.35% | [6] 10.8%

O=C1c2ccccc2C(=O)N1CCc1ncc[nH]1
inactive: [1] 1.45% | [2] 17% | [3] 0.15% | [4] -23.9% | [5] 6.3% | [6] 2.9%

C[N+](C)(Cc1ccccc1)c1ccccc1
inactive: [1] -3.7% | [2] -6% | [3] -0.15% | [4] -34.9% | [5] 4.1% | [6] -11.2%

O=C1CCCC1Sc1ccccn1 (stereo unspecified)
inactive: [1] -14.4% | [2] -11.5% | [3] -29.6% | [4] -8.5% | [5] -7.15% | [6] -32.2%

O=C(NC(CSC(=O)c1ccccc1)C(=O)O)c1ccccc1 (stereo unspecified)
inactive: [1] 3.2% | [2] -8.5% | [3] -2.6% | [4] -22.1% | [5] 6.8% | [6] 7.45%

CSc1ccc(NC(=O)Nc2ccccc2C(F)(F)F)cc1
inactive: [1] 2.05% | [2] -3.25% | [3] 18.4% | [4] -9.85% | [5] 34.5% | [6] 27%

CC1=N/C(=C\c2cccs2)C(=O)O1
inactive: [1] 26.6% | [2] 30.5% | [3] 28.1% | [4] 20.5% | [5] 22.9% | [6] 28.9%

c1ccc(Oc2nnc3c4ccccc4ccn23)cc1
inactive: [1] 11.4% | [2] -9.55% | [3] 0.1% | [4] -4.4% | [5] 3.9% | [6] -0.35%

Nc1cc(S(=O)(=O)O)cc2cccc(S(=O)(=O)O)c12
inactive: [1] 7% | [2] -7.7% | [3] 0.35% | [4] -20.6% | [5] 25.2% | [6] 30.8%

CC(=O)Nc1ccc(S(=O)(=O)NNC(=O)C(=O)Nc2cccc(Cl)c2)cc1
inactive: [1] -12.5% | [2] -21.4% | [3] -18.2% | [4] 16.4% | [5] -0.1% | [6] -1.6%
